Assay outcomes: PubChem, National Center for Advancing Translational Sciences (NCATS)
Hits are enriched below; roughly 10% of the tested compounds scored in any of these assays.
hNpr1 antagonist – Natriuretic polypeptide receptor (hNpr1) antagonism - Primary qHTS; hit rate 1.6% among 76,000; HEK293 hNpr1 GloSensor cGMP, ANP-stimulated luminescence; Atrial natriuretic peptide receptor 1 (Homo sapiens), P16066; AID 1347048, 2019; Potency, µM (top dose mostly 46.3 µM), inactives show at the highest dose activity change, negative = inhibition, usual class: inhibitors; calls by dose curve; note: % is set by controls: 0 for no effect and ±100 for the full control effect; nearly all actives have a fitted effect of over 60% in size
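Compound pre-incubated 30 min at room temperature on GloSensor-loaded HEK293 cells stably carrying hNpr1 and the pGS-40F cGMP biosensor. Stimulation uses hNppA at 0.1 nM final; luminescence is taken at baseline and 20 min post-agonist.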
HEK cytotox – Cytotoxic Profiling in HEK 293 Cell Line of Diverse Libraries Using Quantitative High-Throughput Screening | HEK 293 viability, ATP luminescence (CellTiter-Glo), 48-72 h | Potency, µM (highest dose often 115 µM), for the others: at the top dose activity change, negative = cytotoxicity, hits mostly inhibitors | hit rate 6.6% among 94,000; note: % is set by controls: 0 for no effect and ±100 for the full control effect; nearly all actives have a fitted effect of over 60% in size
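Luminescence from cellular ATP, measured with CellTiter-Glo, indicates HEK 293 viability. Cells plated at 250 cells/well are treated with compound for 48 or 72 hr at 37 degree Celsius before reagent addition.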
FLuc inh – Firefly luciferase inhibition profiling of diverse chemical library using quantitative high-throughput screening | Luciferin 4-monooxygenase (Photinus pyralis), P08659 | purified P. pyralis luciferase, luminescence, biochemical | Potency, µM (titrated, usually from 115 µM), most hits filed as inhibitors | hit rate 2.5% among 76,000; note: % is set by controls: 0 for no effect and ±100 for the full control effect; nearly all actives have a fitted effect of over 65% in size
Target sequence (P08659 whole entry, looked up): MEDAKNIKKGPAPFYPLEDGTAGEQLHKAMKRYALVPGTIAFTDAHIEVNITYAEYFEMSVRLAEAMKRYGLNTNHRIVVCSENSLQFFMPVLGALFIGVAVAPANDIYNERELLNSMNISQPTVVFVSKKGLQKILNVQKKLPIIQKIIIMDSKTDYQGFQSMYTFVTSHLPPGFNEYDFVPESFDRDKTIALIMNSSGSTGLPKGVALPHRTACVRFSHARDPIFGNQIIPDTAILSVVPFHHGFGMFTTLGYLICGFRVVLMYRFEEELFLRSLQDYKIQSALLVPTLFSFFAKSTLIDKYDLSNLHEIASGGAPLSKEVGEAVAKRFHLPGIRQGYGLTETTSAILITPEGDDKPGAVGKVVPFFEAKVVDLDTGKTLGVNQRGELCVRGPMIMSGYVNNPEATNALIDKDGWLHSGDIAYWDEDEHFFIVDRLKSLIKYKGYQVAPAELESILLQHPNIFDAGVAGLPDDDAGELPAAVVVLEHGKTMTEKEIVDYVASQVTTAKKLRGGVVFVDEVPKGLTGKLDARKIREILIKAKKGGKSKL
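FLuc 10nM, D-luciferin 10uM, ATP 10uM, Mg acetate 10mM, Tris acetate pH 7.5, Tween/BSA; cpd qHTS; enzyme added last; CCD luminescence.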
3T3 cytotox – Cytotoxic Profiling in NIH 3T3 Cell Line of Diverse Libraries Using Quantitative High-Throughput Screening. hit rate 4.3% among 94,000. Potency, µM (doses to about 96.7 µM), inactives show at the top dose activity change, negative = cytotoxicity, usual class: inhibitors. NIH 3T3 viability, CellTiter-Glo ATP luminescence, 48-72 h; note: % is set by controls: 0 for no effect and ±100 for the full control effect; nearly all actives have a fitted effect of over 55% in size
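Mouse fibroblast NIH 3T3 cells, 400 per well, received compound via pintool and were incubated for 48 or 72 hr prior to CellTiter-Glo ATP luminescence measurement.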
GPT2 inhibitor – Primary qHTS assay for inhibitors of Glutamate pyruvate transaminase 2 (GPT2). Alanine aminotransferase 2 (Homo sapiens), Q8TD30. Recombinant GPT2, coupled pyruvate oxidase/HRP Amplex Red fluorescence. Potency, µM (top dose mostly 57.7 µM), for inactives: top-dose activity change, negative = inhibition, most hits filed as inhibitors. hit rate 0.25% among 100,000. AID 1671188, 2021; note: % is set by controls: 0 for no effect and ±100 for the full control effect; nearly all actives have a fitted effect of over 60% in size
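Fluorescence read-out: pyruvate from GPT2 turnover coupled to pyruvate oxidase, HRP and Amplex Red (0.2mM ThPP, 0.2U/mL PO and HRP, 50uM Amplex final). Substrates 250uM a-KG, 2mM L-alanine; enzyme 10ng/uL; 30 min RT.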
Npr1 antag conf – Natriuretic polypeptide receptor (hNpr1) antagonism - Confirmation. shares compounds with hNpr1 antagonist. hit rate 76% among 1,400. Potency, µM (top dose mostly 57.6 µM), for inactives: top-dose activity change, negative = inhibition, actives largely listed as inhibitors. HEK293 hNpr1 cGMP GloSensor luminescence, ANP-stimulated; calls by dose curve; note: nearly all actives have a fitted effect of over 70% in size
Npr2 selectivity – Natriuretic polypeptide receptor (hNpr2) antagonism - Subtype selectivity assay; hit rate 67% among 1,400; shares compounds with hNpr1 antagonist; HEK293 hNpr2 GloSensor cGMP luminescence, CNP-stimulated; AID 1347046, 2019; Potency, µM (highest dose often 57.6 µM), inactives show at the top dose activity change, negative = inhibition, actives largely listed as inhibitors; calls by dose curve; note: nearly all actives have a fitted effect of over 70% in size
FLuc counter – Natriuretic polypeptide receptor (hNpr1) antagonism - Confirmation firefly luciferase (FLuc) inhibition counterscreen | shares compounds with hNpr1 antagonist | purified FLuc enzyme, luminescence, Km substrate | Potency, µM (titrated, usually from 57.6 µM), for inactives: top-dose activity change, negative = inhibition, hits mostly inhibitors | hit rate 0.7% among 1,400 | AID 1347047, 2019; note: series mostly up to about 58 µM; 0% is about no effect
GloSensor cGMP – Natriuretic polypeptide receptor (hNpr1) antagonism - Counterscreen GloSensor control cell line | Potency, µM (titrated, usually from 57.6 µM), inactives show at the top dose activity change, negative = inhibition, most hits filed as inhibitors | HEK293 GloSensor cGMP, SNP-stimulated, luminescence | shares compounds with hNpr1 antagonist | hit rate 69% among 1,400; calls by dose curve; note: % is set by controls: 0 for no effect and ±100 for the full control effect; nearly all actives have a fitted effect of over 70% in size
* hit, by the source's call; i = inactive; ? = inconclusive; . = no result shown; [ ] = another dose, or the depositor's remark. Unless noted, calls come from the whole dose curve; as a rule, active = well fitted curve in the direction sought with a large enough effect; inconclusive = small, poorly fitted or top-dose-only effect, or another doubt; inactive = no such curve, though single readings can be large; an effect the other way counts as inactive or inconclusive. Potency is the fitted concentration of half-maximal effect.

SMILES	hNpr1 antagonist	HEK cytotox	FLuc inh	3T3 cytotox	GPT2 inhibitor	Npr1 antag conf	Npr2 selectivity	FLuc counter	GloSensor cGMP
O=C(C1CC1)N1CCC(n2cc(-c3nc(-c4ccccc4)no3)nn2)CC1	?	?	i	?	i	?	?	-22%	?
CCN(Cc1cccc2cnccc12)CC1CCCN(CCc2cccc(F)c2)C1 (stereo not given)	?	18µM*	i	40µM*	-7%	24µM*	19µM*	-2%	-1%
C[S+](=O)([O-])c1cccc(NC(=O)c2nnn3c2CN(Cc2cccc(Cl)c2)C(=O)CC3)c1	3%	?	i	?	-15%	.	.	.	.
Cc1cccc(-n2ncc3c2CCCC3NC(=O)CCC(F)(F)F)c1C (stereo not given)	?	?	i	-27%	-31%	24µM*	?	2%	24µM*
CCC1Oc2ccc(NC(=O)c3ccc(F)cc3F)cc2CN(Cc2ccc(Cl)cc2)C1=O (stereo not given)	-2%	?	i	?	-1%	.	.	.	.
COc1ccc(-c2ccc(C(=O)NC3CCOCC3)cc2)nn1	.	-3%[172 µM]	.	-30%[138 µM]	.	.	.	.	.
COc1ccc(CN2CCCn3nc(C)c(-c4ccccc4Oc4ccccc4)c32)cc1O	2.5µM*	20µM*	i	11µM*	i	22µM*	22µM*	3%	4.8µM*
Cc1ccc(S(=O)(=O)N2CCc3c(C(=O)NCc4ccccn4)cccc32)cc1	11µM*	?	i	?	-9%	24µM*	24µM*	-7%	31µM*
c1csc(-c2nc3nccc(-c4ccsc4)n3n2)c1	1%	?	i	?	i	.	.	.	.
CC1=NS(=O)(=O)N(C)C=C1C(=O)OCc1nc(-c2ccc(C(F)(F)F)cc2)no1	10µM*	40µM*	i	?	i	9.7µM*	11µM*	0%	9.7µM*
Cc1cccc(NC(=O)Cn2c(N3CCc4ccccc4C3)nc(C)cc2=O)c1	-28%	45µM*	i	?	i	-29%	?	0%	?
CC(=O)Nc1ccc2c(c1)CCC(=O)N2CC(C)C	0%	3%	i	-5%	0%	.	.	.	.
COCCOCc1nc(C2CCN(C(=O)CC3CCCCC3)C2)no1 (stereo not given)	.	-10%	.	-14%	5%	.	.	.	.
CN1c2cc(C(=O)N3CCN(c4ccccc4)CC3)ccc2C(=O)N2CCCCC21 (stereo not given)	0%	?	i	-9%	i	.	.	.	.
Cn1nc(C2CC2)cc1N[S+](=O)([O-])c1ccccc1	.	2%[172 µM]	.	-15%[138 µM]	-6%[88.5 µM]	.	.	.	.
OC1CCOC2(CCN(Cc3ccc4c(c3)CCO4)CC2)C1 (stereo not given)	-6%	10%	i	i	i	.	.	.	.
O=C(NCc1ccc(N2CCCC2)cc1)C1CCCN(c2cnn(Cc3ccccc3)c(=O)c2)C1 (stereo not given)	?	?	i	?	-28%	?	?	-2%	?
COc1ccccc1Nc1ccnc(N2CCCC(C(=O)NC3CCOC3)C2)n1 (stereo not given)	.	?	.	?	3%	.	.	.	.
Cc1ccc(Cl)cc1NC(=O)c1cnc(-c2ccccc2)nc1-c1ccncc1	?	-31%	i	?	i	?	?	39%	-24%
CCCNC(=O)N1CCC(c2noc(COc3ccc(C)cc3)n2)CC1	-26%	?	i	-30%	i	.	.	.	.
O=c1ccc(N2CCC(NS(=O)(=O)c3ccccc3Cl)CC2)nn1CC1CC1	13µM*	-39%	i	?	5%	27µM*	22µM*	-1%	24µM*
COc1cccc(NC(=O)Cc2c[nH]c3ncc(-c4cccnc4OC)cc23)c1	?	50µM*	i	28µM*	?	40µM*	?	-10%[86.2 µM]	?
O=C(CN1C(=O)NC(c2ccc(Cl)cc2)C2=C1COC2=O)Nc1ccc(F)c(Cl)c1 (stereo not given)	?	?	i	40µM*	?	?	?	-6%	?
CCNc1cc(N2CCC(CCC(=O)N3CCCN(c4ncccn4)CC3)CC2)ncn1	?	?	i	-24%	i	24µM*	?	2%	24µM*
O=C(c1ccncc1)N1CC2CCC(C1)N2Cc1ccc(-c2ccccc2)cc1	?	?	i	?	3%	4.3µM*	5.4µM*	-3%	4.8µM*
C[C@@H]1C(=O)O[C@H]2[C@H]1CC[C@@]1(C)Cc3sc(NC(=O)c4ccc(N(C)C)cc4)nc3[C@@H](C)[C@H]21	8.9µM*	?	i	32µM*	-2%	14µM*	?	-1%	11µM*
